Results reported in paper PMC11006913.

Key:
Assay in all cases: PBM; 200 nM protein, PBS
Details in all cases: dsDNA, one strand shown
HESX1 [1] = target: HESX1 (Homo sapiens, UniProt Q9UBX0 95-180, R165K)
SHOX [2] = target: SHOX (Homo sapiens, UniProt O15266 103-189)
ALX4 [3] = target: ALX4 (Homo sapiens, UniProt Q9H161 200-286)
ALX4 [4] = target: ALX4 (Homo sapiens, UniProt Q9H161 200-286, Q225E)
HESX1 [5] = target: HESX1 (Homo sapiens, UniProt Q9UBX0 95-180)
ALX1 [6] = target: ALX1 (Homo sapiens, UniProt Q15699 118-204, L144V)
ALX3 [7] = target: ALX3 (Homo sapiens, UniProt O95076 139-225, N203Q)
SHOX [8] = target: SHOX (Homo sapiens, UniProt O15266 103-189, R173C)
ALX1 [9] = target: ALX1 (Homo sapiens, UniProt Q15699 118-204, L144R)
ALX3 [10] = target: ALX3 (Homo sapiens, UniProt O95076 139-225)
PROP1 [11] = target: PROP1 (Homo sapiens, UniProt O75360 56-141)
HESX1 [12] = target: HESX1 (Homo sapiens, UniProt Q9UBX0 95-180, R109Q)
PROP1 [13] = target: PROP1 (Homo sapiens, UniProt O75360 56-141, R99H)
ALX3 [14] = target: ALX3 (Homo sapiens, UniProt O95076 139-225, L168Q)
HESX1 [15] = target: HESX1 (Homo sapiens, UniProt Q9UBX0 95-180, P111T)
ALX3 [16] = target: ALX3 (Homo sapiens, UniProt O95076 139-225, L168V)
PROP1 [17] = target: PROP1 (Homo sapiens, UniProt O75360 56-141, F88S)
HESX1 [18] = target: HESX1 (Homo sapiens, UniProt Q9UBX0 95-180, F115L)
ALX1 [19] = target: ALX1 (Homo sapiens, UniProt Q15699 118-204)
ALX3 [20] = target: ALX3 (Homo sapiens, UniProt O95076 139-225, N203S)
ALX3 (Homo sapiens, UniProt O95076 139-225, N203S), sequence (O95076 139-225 N203S): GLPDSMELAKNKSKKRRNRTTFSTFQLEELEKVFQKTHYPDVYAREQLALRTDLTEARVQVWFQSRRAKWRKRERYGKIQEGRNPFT

PROP1 (Homo sapiens, UniProt O75360 56-141, R99H), sequence (O75360 56-141 R99H): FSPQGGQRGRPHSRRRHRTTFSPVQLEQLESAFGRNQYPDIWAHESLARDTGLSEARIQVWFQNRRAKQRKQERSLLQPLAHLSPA
HESX1 (Homo sapiens, UniProt Q9UBX0 95-180, R109Q), sequence (Q9UBX0 95-180 R109Q): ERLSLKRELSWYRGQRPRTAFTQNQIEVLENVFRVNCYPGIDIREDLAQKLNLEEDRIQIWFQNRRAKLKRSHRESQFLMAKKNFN
ALX4 (Homo sapiens, UniProt Q9H161 200-286), sequence (Q9H161 200-286): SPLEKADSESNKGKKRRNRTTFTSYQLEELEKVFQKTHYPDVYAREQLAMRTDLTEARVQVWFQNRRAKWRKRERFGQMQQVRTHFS
ALX1 (Homo sapiens, UniProt Q15699 118-204, L144V), sequence (Q15699 118-204 L144V): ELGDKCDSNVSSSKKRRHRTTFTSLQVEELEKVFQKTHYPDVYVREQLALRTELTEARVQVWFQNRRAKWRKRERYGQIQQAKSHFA
HESX1 (Homo sapiens, UniProt Q9UBX0 95-180), sequence (Q9UBX0 95-180): as the sequence (Q9UBX0 95-180 R109Q) above, with Q15R counted along it
HESX1 (Homo sapiens, UniProt Q9UBX0 95-180, P111T), sequence (Q9UBX0 95-180 P111T): as the sequence (Q9UBX0 95-180 R109Q) above, with Q15R, P17T counted along it
PROP1 (Homo sapiens, UniProt O75360 56-141), sequence (O75360 56-141): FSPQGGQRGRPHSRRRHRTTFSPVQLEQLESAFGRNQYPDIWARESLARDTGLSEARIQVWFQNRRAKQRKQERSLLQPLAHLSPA
ALX3 (Homo sapiens, UniProt O95076 139-225, L168Q), sequence (O95076 139-225 L168Q): as the sequence (O95076 139-225 N203S) above, with L30Q, S65N counted along it
SHOX (Homo sapiens, UniProt O15266 103-189), sequence (O15266 103-189): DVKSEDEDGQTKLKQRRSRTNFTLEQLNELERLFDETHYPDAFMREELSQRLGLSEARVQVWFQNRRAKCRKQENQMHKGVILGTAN
HESX1 (Homo sapiens, UniProt Q9UBX0 95-180, R165K), sequence (Q9UBX0 95-180 R165K): as the sequence (Q9UBX0 95-180 R109Q) above, with Q15R, R71K counted along it
ALX4 (Homo sapiens, UniProt Q9H161 200-286, Q225E), sequence (Q9H161 200-286 Q225E): as the sequence (Q9H161 200-286) above, with Q26E counted along it
ALX3 (Homo sapiens, UniProt O95076 139-225), sequence (O95076 139-225): as the sequence (O95076 139-225 N203S) above, with S65N counted along it
ALX3 (Homo sapiens, UniProt O95076 139-225, N203Q), sequence (O95076 139-225 N203Q): as the sequence (O95076 139-225 N203S) above, with S65Q counted along it
ALX1 (Homo sapiens, UniProt Q15699 118-204, L144R), sequence (Q15699 118-204 L144R): as the sequence (Q15699 118-204 L144V) above, with V27R counted along it
SHOX (Homo sapiens, UniProt O15266 103-189, R173C), sequence (O15266 103-189 R173C): as the sequence (O15266 103-189) above, with R71C counted along it
PROP1 (Homo sapiens, UniProt O75360 56-141, F88S), sequence (O75360 56-141 F88S): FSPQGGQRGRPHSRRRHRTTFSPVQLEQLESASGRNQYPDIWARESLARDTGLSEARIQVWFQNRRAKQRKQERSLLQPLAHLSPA
ALX3 (Homo sapiens, UniProt O95076 139-225, L168V), sequence (O95076 139-225 L168V): as the sequence (O95076 139-225 N203S) above, with L30V, S65N counted along it
ALX1 (Homo sapiens, UniProt Q15699 118-204), sequence (Q15699 118-204): as the sequence (Q15699 118-204 L144V) above, with V27L counted along it
HESX1 (Homo sapiens, UniProt Q9UBX0 95-180, F115L), sequence (Q9UBX0 95-180 F115L): as the sequence (Q9UBX0 95-180 R109Q) above, with Q15R, F21L counted along it

For AAATTAAT, which binding signal (HESX1 [1]) is on record?
Its binding signal is 11.7 upbm affinity estimate (log intensity, higher = more binding, comparable within an allelic series).

What about the binding signal (SHOX [2]) of the same sequence?
Its binding signal is 11.9 upbm affinity estimate (log intensity, higher = more binding, comparable within an allelic series).

And the binding signal (ALX4 [3])?
The binding signal was 14 upbm affinity estimate (log intensity, higher = more binding, comparable within an allelic series).

And the binding signal (ALX4 [4])?
Its binding signal is 13.3 upbm affinity estimate (log intensity, higher = more binding, comparable within an allelic series).

And the binding signal (HESX1 [5])?
The binding signal was 11.5 upbm affinity estimate (log intensity, higher = more binding, comparable within an allelic series).

What about the binding signal (ALX1 [6]) of the same sequence?
The binding signal was 11.9 upbm affinity estimate (log intensity, higher = more binding, comparable within an allelic series).

What about the binding signal (ALX3 [7]) of the same sequence?
The binding signal was 8.56 upbm affinity estimate (log intensity, higher = more binding, comparable within an allelic series).

And the binding signal (SHOX [8])?
Its binding signal is 9.34 upbm affinity estimate (log intensity, higher = more binding, comparable within an allelic series).

What about the binding signal (ALX1 [9]) of the same sequence?
The binding signal was 11.6 upbm affinity estimate (log intensity, higher = more binding, comparable within an allelic series).

What about the binding signal (ALX3 [10]) of the same sequence?
Its binding signal is 12.5 upbm affinity estimate (log intensity, higher = more binding, comparable within an allelic series).

What about the binding signal (PROP1 [11]) of the same sequence?
The binding signal was 11.2 upbm affinity estimate (log intensity, higher = more binding, comparable within an allelic series).

And the binding signal (HESX1 [12])?
The binding signal was 8.9 upbm affinity estimate (log intensity, higher = more binding, comparable within an allelic series).

And the binding signal (PROP1 [13])?
The binding signal was 10.9 upbm affinity estimate (log intensity, higher = more binding, comparable within an allelic series).

What about the binding signal (ALX3 [14]) of the same sequence?
Its binding signal is 10.6 upbm affinity estimate (log intensity, higher = more binding, comparable within an allelic series).

And the binding signal (HESX1 [15])?
Its binding signal is 10.4 upbm affinity estimate (log intensity, higher = more binding, comparable within an allelic series).

What about the binding signal (ALX3 [16]) of the same sequence?
The binding signal was 10 upbm affinity estimate (log intensity, higher = more binding, comparable within an allelic series).

What about the binding signal (PROP1 [17]) of the same sequence?
The binding signal was 7.7 upbm affinity estimate (log intensity, higher = more binding, comparable within an allelic series).

What about the binding signal (HESX1 [18]) of the same sequence?
The binding signal was 7.97 upbm affinity estimate (log intensity, higher = more binding, comparable within an allelic series).

And the binding signal (ALX1 [19])?
The binding signal was 12.5 upbm affinity estimate (log intensity, higher = more binding, comparable within an allelic series).

What about the binding signal (ALX3 [20]) of the same sequence?
Its binding signal is 8.72 upbm affinity estimate (log intensity, higher = more binding, comparable within an allelic series).

With ACCAATTA as the sequence, how does the binding signal (HESX1 [1]) read?
Its binding signal is 13.7 upbm affinity estimate (log intensity, higher = more binding, comparable within an allelic series).

And the binding signal (SHOX [2])?
Its binding signal is 12.7 upbm affinity estimate (log intensity, higher = more binding, comparable within an allelic series).

What about the binding signal (ALX4 [3]) of the same sequence?
Its binding signal is 14.2 upbm affinity estimate (log intensity, higher = more binding, comparable within an allelic series).

What about the binding signal (ALX4 [4]) of the same sequence?
The binding signal was 13.8 upbm affinity estimate (log intensity, higher = more binding, comparable within an allelic series).

What about the binding signal (HESX1 [5]) of the same sequence?
The binding signal was 13.6 upbm affinity estimate (log intensity, higher = more binding, comparable within an allelic series).

What about the binding signal (ALX1 [6]) of the same sequence?
Its binding signal is 12.1 upbm affinity estimate (log intensity, higher = more binding, comparable within an allelic series).

What about the binding signal (ALX3 [7]) of the same sequence?
Its binding signal is 8.43 upbm affinity estimate (log intensity, higher = more binding, comparable within an allelic series).

What about the binding signal (SHOX [8]) of the same sequence?
Its binding signal is 10.4 upbm affinity estimate (log intensity, higher = more binding, comparable within an allelic series).

And the binding signal (ALX1 [9])?
Its binding signal is 11.7 upbm affinity estimate (log intensity, higher = more binding, comparable within an allelic series).

And the binding signal (ALX3 [10])?
The binding signal was 12.8 upbm affinity estimate (log intensity, higher = more binding, comparable within an allelic series).

What about the binding signal (PROP1 [11]) of the same sequence?
The binding signal was 12 upbm affinity estimate (log intensity, higher = more binding, comparable within an allelic series).

And the binding signal (HESX1 [12])?
The binding signal was 10.8 upbm affinity estimate (log intensity, higher = more binding, comparable within an allelic series).

And the binding signal (PROP1 [13])?
Its binding signal is 12.3 upbm affinity estimate (log intensity, higher = more binding, comparable within an allelic series).

What about the binding signal (ALX3 [14]) of the same sequence?
The binding signal was 11.1 upbm affinity estimate (log intensity, higher = more binding, comparable within an allelic series).

What about the binding signal (HESX1 [15]) of the same sequence?
The binding signal was 12.3 upbm affinity estimate (log intensity, higher = more binding, comparable within an allelic series).

And the binding signal (ALX3 [16])?
Its binding signal is 10.7 upbm affinity estimate (log intensity, higher = more binding, comparable within an allelic series).

What about the binding signal (PROP1 [17]) of the same sequence?
The binding signal was 7.81 upbm affinity estimate (log intensity, higher = more binding, comparable within an allelic series).

And the binding signal (HESX1 [18])?
Its binding signal is 8.41 upbm affinity estimate (log intensity, higher = more binding, comparable within an allelic series).

And the binding signal (ALX1 [19])?
Its binding signal is 12.7 upbm affinity estimate (log intensity, higher = more binding, comparable within an allelic series).

And the binding signal (ALX3 [20])?
Its binding signal is 8.62 upbm affinity estimate (log intensity, higher = more binding, comparable within an allelic series).

CAATTAAA was tested. Which binding signal (HESX1 [1]) did it give?
Its binding signal is 12.6 upbm affinity estimate (log intensity, higher = more binding, comparable within an allelic series).

What about the binding signal (SHOX [2]) of the same sequence?
Its binding signal is 12 upbm affinity estimate (log intensity, higher = more binding, comparable within an allelic series).

And the binding signal (ALX4 [3])?
Its binding signal is 14 upbm affinity estimate (log intensity, higher = more binding, comparable within an allelic series).

What about the binding signal (ALX4 [4]) of the same sequence?
The binding signal was 13.5 upbm affinity estimate (log intensity, higher = more binding, comparable within an allelic series).

And the binding signal (HESX1 [5])?
The binding signal was 12.6 upbm affinity estimate (log intensity, higher = more binding, comparable within an allelic series).

What about the binding signal (ALX1 [6]) of the same sequence?
The binding signal was 11.7 upbm affinity estimate (log intensity, higher = more binding, comparable within an allelic series).

And the binding signal (ALX3 [7])?
The binding signal was 8.41 upbm affinity estimate (log intensity, higher = more binding, comparable within an allelic series).

What about the binding signal (SHOX [8]) of the same sequence?
The binding signal was 9.46 upbm affinity estimate (log intensity, higher = more binding, comparable within an allelic series).

What about the binding signal (ALX1 [9]) of the same sequence?
The binding signal was 11.5 upbm affinity estimate (log intensity, higher = more binding, comparable within an allelic series).

And the binding signal (ALX3 [10])?
The binding signal was 12.6 upbm affinity estimate (log intensity, higher = more binding, comparable within an allelic series).

And the binding signal (PROP1 [11])?
The binding signal was 11.6 upbm affinity estimate (log intensity, higher = more binding, comparable within an allelic series).

What about the binding signal (HESX1 [12]) of the same sequence?
Its binding signal is 9.38 upbm affinity estimate (log intensity, higher = more binding, comparable within an allelic series).

What about the binding signal (PROP1 [13]) of the same sequence?
Its binding signal is 11.6 upbm affinity estimate (log intensity, higher = more binding, comparable within an allelic series).

What about the binding signal (ALX3 [14]) of the same sequence?
Its binding signal is 10.7 upbm affinity estimate (log intensity, higher = more binding, comparable within an allelic series).

What about the binding signal (HESX1 [15]) of the same sequence?
Its binding signal is 11.3 upbm affinity estimate (log intensity, higher = more binding, comparable within an allelic series).

And the binding signal (ALX3 [16])?
The binding signal was 10.3 upbm affinity estimate (log intensity, higher = more binding, comparable within an allelic series).

And the binding signal (PROP1 [17])?
The binding signal was 7.64 upbm affinity estimate (log intensity, higher = more binding, comparable within an allelic series).

What about the binding signal (HESX1 [18]) of the same sequence?
Its binding signal is 7.76 upbm affinity estimate (log intensity, higher = more binding, comparable within an allelic series).

And the binding signal (ALX1 [19])?
Its binding signal is 12.2 upbm affinity estimate (log intensity, higher = more binding, comparable within an allelic series).

And the binding signal (ALX3 [20])?
Its binding signal is 8.55 upbm affinity estimate (log intensity, higher = more binding, comparable within an allelic series).

What does the source list for ATAATTGA?
binding signal (HESX1 [1]): 13.1 upbm affinity estimate (log intensity, higher = more binding, comparable within an allelic series); binding signal (SHOX [2]): 12.3 upbm affinity estimate (log intensity, higher = more binding, comparable within an allelic series); binding signal (ALX4 [3]): 14 upbm affinity estimate (log intensity, higher = more binding, comparable within an allelic series); binding signal (ALX4 [4]): 13.3 upbm affinity estimate (log intensity, higher = more binding, comparable within an allelic series); binding signal (HESX1 [5]): 13.1 upbm affinity estimate (log intensity, higher = more binding, comparable within an allelic series); binding signal (ALX1 [6]): 11.7 upbm affinity estimate (log intensity, higher = more binding, comparable within an allelic series); binding signal (ALX3 [7]): 8.47 upbm affinity estimate (log intensity, higher = more binding, comparable within an allelic series); binding signal (SHOX [8]): 9.68 upbm affinity estimate (log intensity, higher = more binding, comparable within an allelic series); binding signal (ALX1 [9]): 11.5 upbm affinity estimate (log intensity, higher = more binding, comparable within an allelic series); binding signal (ALX3 [10]): 12.5 upbm affinity estimate (log intensity, higher = more binding, comparable within an allelic series); binding signal (PROP1 [11]): 11.6 upbm affinity estimate (log intensity, higher = more binding, comparable within an allelic series); binding signal (HESX1 [12]): 9.23 upbm affinity estimate (log intensity, higher = more binding, comparable within an allelic series); binding signal (PROP1 [13]): 11.8 upbm affinity estimate (log intensity, higher = more binding, comparable within an allelic series); binding signal (ALX3 [14]): 10.7 upbm affinity estimate (log intensity, higher = more binding, comparable within an allelic series); binding signal (HESX1 [15]): 11.7 upbm affinity estimate (log intensity, higher = more binding, comparable within an allelic series); binding signal (ALX3 [16]): 10.2 upbm affinity estimate (log intensity, higher = more binding, comparable within an allelic series); binding signal (PROP1 [17]): 7.86 upbm affinity estimate (log intensity, higher = more binding, comparable within an allelic series); binding signal (HESX1 [18]): 8.13 upbm affinity estimate (log intensity, higher = more binding, comparable within an allelic series); binding signal (ALX1 [19]): 12.3 upbm affinity estimate (log intensity, higher = more binding, comparable within an allelic series); binding signal (ALX3 [20]): 8.62 upbm affinity estimate (log intensity, higher = more binding, comparable within an allelic series)
